The supplement of paper PMC6555819

What was measured:
Test in all cases: PBM binding z-score (relative to random genomic background probes); higher = stronger binding; sequences stand for … in GC…GCGATTGACAGCGTAGAATGAAGG
[1] = tested on: FXR:RXRa (NR concentration 270 nM, RXRa partner concentration 90 nM)
Summary of the method: (§1)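 Scanned fluorescence from custom Agilent 4×180K protein-binding microarrays was regression-normalized. Binding z-scores use random background probes as reference. Ligand-free nuclear receptor dimers were incubated on the arrays for 1 h and detected with antibodies against each partner (one per run).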

[2] = tested on: LXRa:RXRa (NR concentration 270 nM, RXRa partner concentration 90 nM)
Summary of the method: as §1

[3] = tested on: LXRa homodimer (NR concentration 270 nM)
Summary of the method: as §1

[4] = tested on: LXRb:RXRa (NR concentration 270 nM, RXRa partner concentration 90 nM)
Summary of the method: as §1

[5] = tested on: LXRb homodimer (NR concentration 270 nM)
Summary of the method: as §1

[6] = tested on: PPARa:RXRa (NR concentration 270 nM, RXRa partner concentration 90 nM)
Summary of the method: as §1

[7] = tested on: PPARg:RXRa (NR concentration 180 nM, RXRa partner concentration 90 nM)
Summary of the method: as §1

[8] = tested on: PPARg:RXRa 270nM:90nM, anti-RXR (NR concentration 270 nM, RXRa partner concentration 90 nM)
Summary of the method: as §1

[9] = tested on: PPARg:RXRa 30nM:10nM, anti-RXR (NR concentration 30 nM, RXRa partner concentration 10 nM)
Summary of the method: as §1

[10] = tested on: PPARg:RXRa 90nM:30nM, anti-RXR (NR concentration 90 nM, RXRa partner concentration 30 nM)
Summary of the method: as §1

[11] = tested on: PPARg:RXRa DBDmut IVT, anti-RXR (DBD mutation: RXRa K156A/R161A, NR concentration 270 nM, RXRa partner concentration 90 nM)
Summary of the method: as §1

[12] = tested on: PPARg:RXRa IVT, anti-PPARg (NR concentration 270 nM, RXRa partner concentration 90 nM)
Summary of the method: as §1

[13] = tested on: PPARg DBDmut:RXRa IVT, anti-PPARg (DBD mutation: PPARg1 K132A/R137A, NR concentration 270 nM, RXRa partner concentration 90 nM)
Summary of the method: as §1

[14] = tested on: PPARg DBDmut IVT, anti-PPARg (DBD mutation: PPARg1 K132A/R137A, NR concentration 270 nM)
Summary of the method: as §1

[15] = tested on: PPARg homodimer (NR concentration 180 nM)
Summary of the method: as §1

[16] = tested on: PXR:RXRa (NR concentration 270 nM, RXRa partner concentration 90 nM)
Summary of the method: as §1

[17] = tested on: PXR homodimer (NR concentration 270 nM)
Summary of the method: as §1

[18] = tested on: RARa:RXR (NR concentration 270 nM, RXRa partner concentration 90 nM)
Summary of the method: as §1

[19] = tested on: RARa homodimer (NR concentration 270 nM)
Summary of the method: as §1

[20] = tested on: RARb:RXRa (NR concentration 270 nM, RXRa partner concentration 90 nM)
Summary of the method: as §1

Sequence	PBM binding z-score [1]	PBM binding z-score [2]	PBM binding z-score [3]	PBM binding z-score [4]	PBM binding z-score [5]	PBM binding z-score [6]	PBM binding z-score [7]	PBM binding z-score [8]	PBM binding z-score [9]	PBM binding z-score [10]	PBM binding z-score [11]	PBM binding z-score [12]	PBM binding z-score [13]	PBM binding z-score [14]	PBM binding z-score [15]	PBM binding z-score [16]	PBM binding z-score [17]	PBM binding z-score [18]	PBM binding z-score [19]	PBM binding z-score [20]
CGTCCAAGGTCAGAGGGGTCAGTGAATGCCGAGT	6.36	4.81	1.33	4.54	0.592	5.12	4.33	4.71	1.43	3.39	2.84	3.28	-0.262	0.193	5.46	6.03	9.87	6.26	2.33	5.24
CCTGCTAGGTCATGGTCAGCTATTCTACAGTATG	3.41	2.49	0.199	1.79	-0.409	3.28	2.34	2.63	0.534	1.64	4.23	3.4	-0.449	-0.223	2.13	1.28	-0.498	2.3	-0.317	3.95
CCAAGTTGGTCAAGGTCACACACGCTATAGGTAC	4.98	4.1	1.98	3.73	0.363	4.23	3.48	4.02	1.45	3.14	2.97	3.8	0.633	0.94	3.54	4.6	4.77	4.56	1.99	4.27
ACTACTAGTTGAGACGAGGGCAACCGATAGGTTG	0.166	-0.245	-0.365	-0.0617	-0.193	0.173	0.721	0.0309	-0.149	-0.0878	0.0475	0.419	0.298	0.0425	0.265	1.22	0.4	0.775	0.103	0.93
GGAACGAGGGCAAAGTTGATAACATCTGTCGACG	1.57	1.1	-0.134	1.12	-0.18	4.13	7.22	7.08	6.1	7.67	3.83	4.15	0.399	0.51	1.5	1.23	0.336	1.49	0.102	2.25
CCTCCTGGGCCACGAAAGGTCATTGATTCAGTGA	3.25	5.1	4.52	4.15	-0.0448	4.14	1.39	2.94	0.283	2.02	0.578	2.2	-0.811	-1.6	1.96	5.33	0.829	4.92	0.516	3.97
CCTACTGGGCGAAAGGTCATTGATTCCAATGCTC	4.47	4.72	3.02	4.35	0.417	5.92	11	9.6	9.1	11.6	3.27	5.79	-0.635	-0.595	2.89	4.98	2.08	5.57	0.869	4.28
